Measurements published in PubChem BioAssay (NCI).
Compounds without any hit were thinned out: in the full panel of roughly 83,000, 20% have a hit.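 Each cell line was grown in a 96-well plate and treated with one concentration of compound for 48 hours. Values below 10 were considered active.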 A number with no mark means an inactive call. Calls of active or inactive are those of the source.

Experiments:
Assay in all cases: NCI-60 one-dose screen, 48 h (100 = growth as untreated, 0 = no growth, -100 = all killed)
Details in all cases: 10 µM unless noted
HCT-15 colon = system: HCT-15 colon
HT29 colon = system: HT29 colon
SNB-75 CNS = system: SNB-75 CNS
SNB-19 CNS = system: SNB-19 CNS
U251 CNS = system: U251 CNS
PC-3 prostate = system: PC-3 prostate
SK-MEL-5 melanoma = system: SK-MEL-5 melanoma
UACC-62 melanoma = system: UACC-62 melanoma
LOX IMVI melanoma = system: LOX IMVI melanoma
SK-MEL-28 melanoma = system: SK-MEL-28 melanoma

SMILES	growth (HCT-15 colon)	growth (HT29 colon)	growth (SNB-75 CNS)	growth (SNB-19 CNS) [%]	growth (U251 CNS)	growth (PC-3 prostate)	growth (SK-MEL-5 melanoma)	growth (UACC-62 melanoma)	growth (LOX IMVI melanoma)	growth (SK-MEL-28 melanoma)
O=C(C[C@]1(O)C(=O)Nc2ccccc21)c1cccc(C(F)(F)F)c1	96.5%	96.1%	76.8%	95.9	92.4%	81.4%	91.7%	78.3%	93.2%	91.6%
CC/C=C\C[C@H](O)C/C=C1/C(=O)C=C[C@@H]1C/C=C\CCCC(=O)N(C)C	-21.8% (active)	-71.5% (active)	72.2%	27.1	-31% (active)	2.37% (active)	-88.6% (active)	-31.6% (active)	-84.3% (active)	21.5%
COC(=O)CC[C@@H]1O[C@@H](c2cccc(C(F)(F)F)c2)[C@@H](O)[C@H]1O	101%	97.8%	92.5%	107	102%	97.8%	98%	104%	97.4%	105%
CCCCCOC(=O)c1c(C)[nH]c(/C=C2\N=C(c3ccc[nH]3)C=C2OC)c1C	-28.8% (active)	-28% (active)	-28.1% (active)	21.2	-24.1% (active)	12.3%	-100% (active)	-70.9% (active)	-99.7% (active)	-45.8% (active)
CCOC(=O)C(=O)C(C(=O)OCC)c1ccccc1 (stereo not given)	108%	116%	107%	103	112%	101%	106%	109%	106%	109%
Nc1nc(-c2ccc(Cl)cc2)nc2c1sc(=S)n2-c1ccccc1	60.1%	47.9%	-30.5% (active)	37.9	17.7%	62.1%	36.8%	46.9%	29.4%	55.7%
CN(C)S(=O)(=O)c1cccc(C(=O)Nc2nc(-c3ccc(F)c(F)c3)cs2)c1	61.3%	74.3%	75.5%	92	55.1%	39.1%	2.37% (active)	45.9%	71.9%	102%
Cc1ccc(C(=O)c2ccc(CC(=O)N/N=C/c3ccccc3O)n2C)cc1	43.5%	101%	59.6%	79.3	76.2%	86.8%	87.4%	87.2%	58%	84.3%
O=C(Cn1cc(CSc2nc3ccccc3o2)nn1)Nc1ccc(F)cc1F	107%	128%	103%	101	120%	101%	98.4%	111%	108%	114%
COC(=O)[C@@H](CCCCNC(=O)[C@]12CCC(C)(C)C[C@@H]1C1=CC[C@@H]3[C@@]4(C)C/C(=C/c5ccco5)C(=O)C(C)(C)[C@@H]4CC[C@@]3(C)[C@]1(C)CC2)NC(=O)[C@]12CCC(C)(C)C[C@@H]1C1=CC[C@@H]3[C@@]4(C)C/C(=C/c5ccco5)C(=O)C(C)(C)[C@@H]4CC[C@@]3(C)[C@]1(C)CC2	103%	112%	106%	95.3	106%	90.3%	97.5%	97.8%	107%	107%
C#CCOc1cccc(Nc2ncnc3cc(NC(=O)C=C)ccc23)c1	7.73% (active)	1.75% (active)	24.7%	33.8	33.1%	24.2%	8.74% (active)	9.66% (active)	3.54% (active)	49%
Cn1cc(-c2csc(-c3cn(C(=O)OC(C)(C)C)c4ccc(Br)cc34)n2)c2ccnc(Cl)c21	24.2%	88.5%	2.34% (active)	44	45.3%	44.2%	95%	96.1%	89.1%	94.7%
Nc1ncc(-c2ccc3ncnc(Nc4cccc(Cl)c4)c3c2)cn1	38.8%	40%	49.8%	59.4	43.6%	36.1%	64.8%	50.6%	44.8%	63.8%
O=C(CSc1oc(-c2ccccc2)nc1S(=O)(=O)c1ccccc1)Nc1ccc(F)cc1	73.7%	91.7%	87.8%	93.5	93.8%	52.7%	78.8%	66.4%	94%	98.4%
O=C1/C(=C/c2cn(-c3ccccc3)nc2-c2ccccc2)SC(=S)N1C1CCCCC1	109%	111%	99.2%	96.9	107%	96.3%	100%	92.6%	91%	101%
O=C(Nc1nc(-c2ccc(Cl)cc2)nc2c1sc(=S)n2-c1ccccc1)C(F)(F)F	54.9%	17.5%	-44.1% (active)	61.5	8.47% (active)	38.6%	64.9%	21.1%	-20.4% (active)	78.9%
CCN(C)S(=O)(=O)Nc1cccc(Nc2ncnc3cc(NC(=O)CCl)ccc23)c1Cl	-12.3% (active)	-56.9% (active)	6.04% (active)	16.7	-77.4% (active)	0.153% (active)	-83.6% (active)	-22.5% (active)	-79% (active)	28.8%
COc1cc(-c2cncn2-c2ccc(-c3nc4ccc(F)cc4s3)cc2)ccc1F	30.5%	30.8%	127%	86.7	83%	107%	68.7%	84.8%	86.7%	95.9%
CNC(=O)c1[nH]cc(-c2ccc(OC)cc2)c1-c1cc(OC)c2c(c1OC)OCO2	97.1%	108%	66.9%	93.9	98.4%	92.1%	100%	90%	96.5%	101%
C=CCn1c(C)nc2ccc(Nc3nc(Nc4ccc5nc(C)n(CC=C)c5c4)c4ccccc4n3)cc21	-51.7% (active)	-96.7% (active)	-95.2% (active)	30.6	-94.2% (active)	-47.8% (active)	-94.2% (active)	-87% (active)	-88.6% (active)	-96% (active)
N#CC1=C(c2ccccc2)Nc2c(c(-c3ccc(Cl)cc3)nn2-c2ccccc2)C12C(=O)Nc1ccc(Cl)cc12 (stereo not given)	61.8%	47.8%	6.22% (active)	70.5	64%	51%	87.5%	66%	77.5%	90.8%
CCN(CC)CC(O)COc1c(Br)c(Br)c(Br)c2c1OC(C)(C)C2 (stereo not given)	97.3%	18.9%	91.3%	73.4	85.6%	78.1%	-78.9% (active)	-43.7% (active)	52.9%	64%
Cc1cc(=O)n(C(=O)Nc2ccccc2Cl)c2cc(O)ccc12	107%	108%	93.7%	97	98.6%	93.6%	101%	101%	99.1%	107%
COc1ccc(\C=N/N=C(N)/C(N)=N\N=C/c2ccc(OC)cc2)cc1	104%	102%	86.8%	112	107%	101%	105%	104%	99.1%	125%
Cc1[nH]c(=O)[nH]c(=O)c1Br	106%	131%	91.6%	98	98.2%	97.9%	112%	97.3%	104%	114%
COc1ccc(NC2=C(I)C(=O)c3ncccc3C2=O)cc1	-40.2% (active)	11.5%	-93.1% (active)	19.3	-47.7% (active)	12.3%	-94.6% (active)	-71.2% (active)	-58.6% (active)	20.5%
